An excerpt weighted towards active compounds, which were near 4.7% of everything screened.
TRHR PAM = allosterically enhances the human TRH receptor; enhancement, % at 2 µM; P34981; TRHR cells, fluo-8 calcium fluorescence, EC20 TRH enhancement; 360,000 compounds, 0.66% hits; in the data active = enhancement above about 30%; note: 0% is about no effect
Target sequence (P34981 whole entry, looked up): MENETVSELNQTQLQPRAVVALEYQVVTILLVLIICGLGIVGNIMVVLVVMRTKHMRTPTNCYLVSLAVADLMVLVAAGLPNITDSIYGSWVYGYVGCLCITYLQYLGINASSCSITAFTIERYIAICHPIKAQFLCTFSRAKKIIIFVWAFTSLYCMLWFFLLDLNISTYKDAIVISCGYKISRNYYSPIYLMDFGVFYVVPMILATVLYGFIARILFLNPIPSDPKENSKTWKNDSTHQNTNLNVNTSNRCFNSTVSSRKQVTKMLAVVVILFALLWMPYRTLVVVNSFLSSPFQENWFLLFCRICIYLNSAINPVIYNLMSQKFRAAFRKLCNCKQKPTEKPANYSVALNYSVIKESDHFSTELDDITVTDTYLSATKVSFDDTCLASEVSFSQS
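Enhancer read-out: after compound pinning and an initial kinetic agonist-mode read, an EC20 of TRH (10 nM final) was injected and fluo-8 calcium signal (Ex 480/Em 530) followed at 1 s/cycle for 100 cycles in TRHR-expressing cells.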
D1 antagonist = antagonists of human D1 dopamine receptor; P21728; HEK293 TREx D1 cells, calcium flux, dopamine EC80; active compounds read low; activity change, negative = inhibition, % at 10 µM; 360,000 compounds, 3.2% hits; AID 504652; in the data active = activity change below about -30%; note: % is set by controls: 0 for no effect and ±100 for the full control effect
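Compound effects on dopamine-evoked calcium signalling were measured in tetracycline-induced HEK293 Trex D1 cells. Dopamine at EC80 followed a 180 s compound pre-read, and fluorescence was tracked kinetically for 180 s more.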
TRHR ag = activates the human TRH receptor; P34981; TRHR cells, calcium flux fluo-8, FDSS agonist mode; activation, % at 2 µM; AID 493084; 360,000 compounds, 0.18% hits; note: 0% is about no effect
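TRHR-expressing cells, plated overnight in medium with 10% serum, were loaded with fluo-8 calcium dye at room temperature. After a 10 s baseline, library compound was pin-added and calcium release was recorded kinetically (ex 480/em 530) as agonist response.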
D1 PAM = enhances dopamine response at the human D1 receptor; AID 504651; HEK293 TREx D1 cells, calcium flux, dopamine EC20 potentiation; P21728; 360,000 compounds, 0.036% hits; potentiation, % at 10 µM; in the data active = potentiation above about 30%; note: 0% is about no effect
D1 ag = human D1 receptor agonism; activation, % at 2 µM; HEK293 T-REx D1 cells, calcium flux, agonist mode; 360,000 compounds, 1% hits; note: 0% is about no effect
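Tetracycline-induced HEK293 TREx D1 cells, force-coupled to calcium signalling, were dye-loaded with a no-wash calcium kit. Compound was pin-added after a 10 s baseline. Fluorescence was read kinetically at 1 cycle/s for 180 s, with calcium rises flagged as agonism.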
* marks the source's active call; other numbers are inactive results. Cut-off read from the data, not from the text of the source, unless noted: active = activation above about 30%; inactive = the rest.

SMILES | TRHR PAM | D1 antagonist | TRHR ag | D1 PAM | D1 ag
O=C(CSc1nnc(CNC(=O)c2cccc(F)c2)n1-c1ccccc1)Nc1ccccc1F | -4 | -8 | 0 | -4 | 0
CCS(=O)(=O)c1nn2c(N)c(/C=C3/C=CC(=O)C(OC)=C3)c(=O)nc2s1 | 7 | 13 | 15 | -3 | 31*
Cc1cccc(N2CCN(C(=O)CCS(=O)(=O)c3ccc4c(c3)NC(=O)CO4)CC2)c1C | 5 | -11 | -1 | 0 | 1
CC(C)(C)c1ccc(C(=O)NCCc2csc(-c3ccc(Cl)cc3)n2)cc1 | -4 | 12 | 1 | 4 | 9
O=C1C(Cl)=C(N2CCCCCC2)C(=O)N1c1ccc(Cl)cc1 | 8 | 6 | 1 | 6 | 3
Cn1cc(CN2CCC(Oc3ccc(C(=O)N4CCCC4)cc3)CC2)cn1 | -3 | -18 | 0 | 1 | 0
CCOc1ccc(CCNC(=O)c2ccc(C)c(-n3cnc4cccnc43)c2)cc1 | 8 | -31* | 0 | -1 | -1
CCOC(=O)C1=C(O)/C(=C/c2ccccn2)SC1=Nc1ccc(Cl)cc1 | 12 | -33* | 0 | -7 | 2
CSc1ccc(CCNc2ncnc3onc(C)c23)cc1 | 22 | -50* | -1 | -9 | 35*
Cn1c(CNC(=O)CNS(=O)(=O)c2ccc(Cl)cc2)cc(=O)n(C)c1=O | -1 | -19 | 0 | -5 | 4
COCCNC(=O)c1ccc(CSc2nc3ccccc3s2)cc1 | -1 | -34* | -1 | -8 | 12
Cc1ccc(N2CC(C(=O)Nc3ccc(S(=O)(=O)NCC4CCCO4)cc3)CC2=O)cc1C (stereo not given) | 3 | 0 | 0 | -2 | 1
CCC(C)NCC(O)COCc1ccc(Cl)cc1 (stereo not given) | 4 | 6 | -1 | -1 | 36*
O=C(NCc1ccccc1)C1CCCN1C(=O)Nc1ccccc1[N+](=O)[O-] (stereo not given) | 6 | -31* | 0 | 11 | 1
CC(=O)c1ccc(OCC(O)CN(C)Cc2cccs2)cc1 (stereo not given) | 3 | -43* | -1 | 1 | 37*
O=C(C1CCCCN1S(=O)(=O)c1ccccc1)N1CCCCC1 (stereo not given) | 9 | 14 | -1 | 0 | -1
O=C(Nc1cccc(Br)c1)c1ccc(Cl)c(S(=O)(=O)N2CCOCC2)c1 | 2 | 5 | -1 | 2 | 0
CCOC(=O)C1CCCN(c2c(N3CCN(c4ccccn4)CC3)c(=O)c2=O)C1 (stereo not given) | 3 | -52* | 0 | -12 | 1
Cc1cccc(C(=O)NNC(=O)c2ccc(Br)cc2)c1 | 5 | -5 | 0 | 1 | 2
CN(CC(=O)Nc1ccccc1C(F)(F)F)C(=O)CCc1nc2ccccc2c(=O)[nH]1 | -3 | 10 | 0 | -1 | -2
CCCCn1c(=O)c2oc3ccccc3c2n(Cc2cccc(C)c2)c1=O | -3 | 10 | 0 | -5 | 3
CCOC(=O)C1=C(C)NC(C)=C(C(=O)OCC)C1C(=O)OCC(=O)N(C)C1CCS(=O)(=O)C1 (stereo not given) | -4 | -36* | 0 | -4 | 2
O=C(CCN1CCN(c2ccccc2)CC1)NNC(=O)Cc1ccc(Br)cc1 | 2 | -39* | 0 | -9 | 1
CCOc1ccc2nc(N3CCC(C(=O)NC4CCCCC4)CC3)sc2c1 | 0 | -3 | 0 | 0 | 9
CCOc1ccc(CCNC(=O)C2Cc3ccccc3N2C(=O)CC)cc1OCC (stereo not given) | -3 | -2 | -1 | 1 | -1
SMILES | TRHR PAM | D1 antagonist | TRHR ag | D1 PAM | D1 ag
O=C(c1ccc(NS(=O)(=O)c2ccccc2)cc1)N1CCN(Cc2ccc3c(c2)OCO3)CC1 | -1 | -19 | 0 | -9 | 3
CC1CCCCC1Nc1ncnc2sccc12 (stereo not given) | 13 | -14 | 0 | -5 | 9
O=C(NCCCN1CCN(c2ccccc2)CC1)c1ccc2nc(CCc3ccccc3)oc2c1 | 1 | -60* | 0 | -4 | 32*
O=C(CCN1C(=O)S/C(=C/c2ccccc2)C1=O)Nc1ccc(C(=O)O)c(O)c1 | -13 | 22 | -1 | 18 | 55*
CC(=O)OCc1c(C(F)(F)F)nn(C)c1Oc1ccccc1 | 6 | -14 | 1 | -2 | -1
C=CCn1c(CNC(=O)c2cccs2)nnc1SCc1ccc(Cl)cc1Cl | 10 | 3 | -1 | -2 | 60*
CCOc1cc(/C=N/NC(=O)CSc2nncn2C)ccc1OC(=O)c1ccc(Cl)cc1 | 30* | -55* | -1 | -5 | -1

Screens deposited in PubChem BioAssay by National Center for Advancing Translational Sciences (NCATS).
